We go through 3 compounds from paper PMC11062922 (Nature Chemical Biology, 2023).

For experiment [1], the system named is CDK16. On the set-up: species or system human, MV4-11 + K-562 + COLO205 + SK-N-BE2 + OVCAR-8. The conditions noted are these: read-out: apparent Kd; compound concentrations:100 nM and 1000 nM (sheet 'Samples'); n = 1.
Experiment [2] has as its system CDK17. Details: species or system human, MV4-11 + K-562 + COLO205 + SK-N-BE2 + OVCAR-8. To be noted: read-out: apparent Kd; compound concentrations:100 nM and 1000 nM (sheet 'Samples'); n = 1.
In experiment [3] the test system is CDK2. Details: species or system human, MV4-11 + K-562 + COLO205 + SK-N-BE2 + OVCAR-8. The conditions noted are these: read-out: apparent Kd; compound concentrations:100 nM and 1000 nM (sheet 'Samples'); n = 1.
The test system of experiment [4] is CSNK2A1;CSNK2A3. Details: species or system human, MV4-11 + K-562 + COLO205 + SK-N-BE2 + OVCAR-8. To be noted: read-out: apparent Kd; compound concentrations:100 nM and 1000 nM (sheet 'Samples'); n = 1.
Experiment [5] relates to CSNK2A2. Details: species or system human, MV4-11 + K-562 + COLO205 + SK-N-BE2 + OVCAR-8. To be noted: read-out: apparent Kd; compound concentrations:100 nM and 1000 nM (sheet 'Samples'); n = 1.
Experiment [6] has as its system ERCC2. On the set-up: species or system human, MV4-11 + K-562 + COLO205 + SK-N-BE2 + OVCAR-8. The conditions noted are these: read-out: apparent Kd; compound concentrations:100 nM and 1000 nM (sheet 'Samples'); n = 1.
Experiment [7] deals with MYLK3. Details: species or system human, MV4-11 + K-562 + COLO205 + SK-N-BE2 + OVCAR-8. To be noted: read-out: apparent Kd; compound concentrations:100 nM and 1000 nM (sheet 'Samples'); n = 1.
In experiment [8] the target is Q6ZSR9 (human, UniProt Q6ZSR9). Details: species or system MV4-11 + K-562 + COLO205 + SK-N-BE2 + OVCAR-8. The conditions noted are these: read-out: apparent Kd; compound concentrations:100 nM and 1000 nM (sheet 'Samples'); n = 1.
Experiment [9] relates to TTK. Details: species or system human, MV4-11 + K-562 + COLO205 + SK-N-BE2 + OVCAR-8. The conditions noted are these: read-out: apparent Kd, n = 1.
Experiment [10] concerns CDK6. On the set-up: species or system human, MV4-11 + K-562 + COLO205 + SK-N-BE2 + OVCAR-8. The conditions noted are these: read-out: apparent Kd; compound concentrations:100 nM and 1000 nM (sheet 'Samples'); n = 1.
Experiment [11] concerns CDK7. On the set-up: species or system human, MV4-11 + K-562 + COLO205 + SK-N-BE2 + OVCAR-8. To be noted: read-out: apparent Kd; compound concentrations:100 nM and 1000 nM (sheet 'Samples'); n = 1.
For experiment [12], the system named is CDK9. On the set-up: species or system human, MV4-11 + K-562 + COLO205 + SK-N-BE2 + OVCAR-8. The conditions noted are these: read-out: apparent Kd; compound concentrations:100 nM and 1000 nM (sheet 'Samples'); n = 1.
In experiment [13] the test system is CDKL5. Details: species or system human, MV4-11 + K-562 + COLO205 + SK-N-BE2 + OVCAR-8. To be noted: read-out: apparent Kd; compound concentrations:100 nM and 1000 nM (sheet 'Samples'); n = 1.
Experiment [14] has as its system EPHB2. Details: species or system human, MV4-11 + K-562 + COLO205 + SK-N-BE2 + OVCAR-8. To be noted: read-out: apparent Kd; compound concentrations:100 nM and 1000 nM (sheet 'Samples'); n = 1.
For experiment [15], the system named is FER. Details: species or system human, MV4-11 + K-562 + COLO205 + SK-N-BE2 + OVCAR-8. To be noted: read-out: apparent Kd; compound concentrations:100 nM and 1000 nM (sheet 'Samples'); n = 1.
Experiment [16] relates to GSK3A. Details: species or system human, MV4-11 + K-562 + COLO205 + SK-N-BE2 + OVCAR-8. The conditions noted are these: read-out: apparent Kd; compound concentrations:100 nM and 1000 nM (sheet 'Samples'); n = 1.
The subject of experiment [17] is GSK3B. Details: species or system human, MV4-11 + K-562 + COLO205 + SK-N-BE2 + OVCAR-8. To be noted: read-out: apparent Kd; compound concentrations:100 nM and 1000 nM (sheet 'Samples'); n = 1.
The test system of experiment [18] is ICK. On the set-up: species or system human, MV4-11 + K-562 + COLO205 + SK-N-BE2 + OVCAR-8. The conditions noted are these: read-out: apparent Kd; compound concentrations:100 nM and 1000 nM (sheet 'Samples'); n = 1.
Experiment [19] concerns MAPK7. On the set-up: species or system human, MV4-11 + K-562 + COLO205 + SK-N-BE2 + OVCAR-8. The conditions noted are these: read-out: apparent Kd; compound concentrations:100 nM and 1000 nM (sheet 'Samples'); n = 1.
The subject of experiment [20] is NQO2. Details: species or system human, MV4-11 + K-562 + COLO205 + SK-N-BE2 + OVCAR-8. To be noted: read-out: apparent Kd, n = 1.
Experiment [21] has as its system PDGFRB. On the set-up: species or system human, MV4-11 + K-562 + COLO205 + SK-N-BE2 + OVCAR-8. To be noted: read-out: apparent Kd; compound concentrations:100 nM and 1000 nM (sheet 'Samples'); n = 1.
The test system of experiment [22] is TNK1. On the set-up: species or system human, MV4-11 + K-562 + COLO205 + SK-N-BE2 + OVCAR-8. The conditions noted are these: read-out: apparent Kd, n = 1.
The test system of experiment [23] is TNK2. On the set-up: species or system human, MV4-11 + K-562 + COLO205 + SK-N-BE2 + OVCAR-8. The conditions noted are these: read-out: apparent Kd; compound concentrations:100 nM and 1000 nM (sheet 'Samples'); n = 1.
Experiment [24] has as its system CDC42. On the set-up: species or system human, MV4-11 + K-562 + COLO205 + SK-N-BE2 + OVCAR-8. The conditions noted are these: read-out: apparent Kd; compound concentrations: 100 nM and 1000 nM (sheet 'Samples'), CATDS: 4.3032630224219597E-2; n = 1.
Experiment [25] deals with CLK1. Details: species or system human, MV4-11 + K-562 + COLO205 + SK-N-BE2 + OVCAR-8. The conditions noted are these: read-out: apparent Kd; compound concentrations: 100 nM and 1000 nM (sheet 'Samples'), CATDS: 4.7124029654616303E-2; n = 1.
Experiment [26] has as its system CLK4. On the set-up: species or system human, MV4-11 + K-562 + COLO205 + SK-N-BE2 + OVCAR-8. To be noted: read-out: apparent Kd; compound concentrations: 100 nM and 1000 nM (sheet 'Samples'), CATDS: 4.6212544182609797E-2; n = 1.
Experiment [27] concerns COX5A. Details: species or system human, MV4-11 + K-562 + COLO205 + SK-N-BE2 + OVCAR-8. To be noted: read-out: apparent Kd; compound concentrations: 100 nM and 1000 nM (sheet 'Samples'), CATDS: 4.3023154041585097E-2; n = 1.
Experiment [28] relates to CSNK1D. Details: species or system human, MV4-11 + K-562 + COLO205 + SK-N-BE2 + OVCAR-8. The conditions noted are these: read-out: apparent Kd; compound concentrations: 100 nM and 1000 nM (sheet 'Samples'), CATDS: 4.2260690384559901E-2; n = 1.
Experiment [29] relates to CSNK1E. On the set-up: species or system human, MV4-11 + K-562 + COLO205 + SK-N-BE2 + OVCAR-8. The conditions noted are these: read-out: apparent Kd; compound concentrations: 100 nM and 1000 nM (sheet 'Samples'), CATDS: 3.6484131745227702E-2; n = 1.
For experiment [30], the system named is EIF2AK1. Details: species or system human, MV4-11 + K-562 + COLO205 + SK-N-BE2 + OVCAR-8. To be noted: read-out: apparent Kd; compound concentrations: 100 nM and 1000 nM (sheet 'Samples'), CATDS: 4.9510201878617897E-2; n = 1.
The subject of experiment [31] is GAK. Details: species or system human, MV4-11 + K-562 + COLO205 + SK-N-BE2 + OVCAR-8. The conditions noted are these: read-out: apparent Kd; compound concentrations: 100 nM and 1000 nM (sheet 'Samples'), CATDS: 0.41748311116987502; n = 1.
Experiment [32] has as its system IGF1R. Details: species or system human, MV4-11 + K-562 + COLO205 + SK-N-BE2 + OVCAR-8. The conditions noted are these: read-out: apparent Kd; compound concentrations: 100 nM and 1000 nM (sheet 'Samples'), CATDS: 4.75175381268634E-2; n = 1.
In experiment [33] the test system is INSR. On the set-up: species or system human, MV4-11 + K-562 + COLO205 + SK-N-BE2 + OVCAR-8. To be noted: read-out: apparent Kd; compound concentrations: 100 nM and 1000 nM (sheet 'Samples'), CATDS: 6.6437205793840798E-2; n = 1.
Experiment [34] deals with MAPK10. On the set-up: species or system human, MV4-11 + K-562 + COLO205 + SK-N-BE2 + OVCAR-8. To be noted: read-out: apparent Kd; compound concentrations: 100 nM and 1000 nM (sheet 'Samples'), CATDS: 0.17405984899870899; n = 1.
For experiment [35], the system named is MAPK8. On the set-up: species or system human, MV4-11 + K-562 + COLO205 + SK-N-BE2 + OVCAR-8. To be noted: read-out: apparent Kd; compound concentrations: 100 nM and 1000 nM (sheet 'Samples'), CATDS: 0.110364514010045; n = 1.
The test system of experiment [36] is MAPK9. Details: species or system human, MV4-11 + K-562 + COLO205 + SK-N-BE2 + OVCAR-8. To be noted: read-out: apparent Kd; compound concentrations: 100 nM and 1000 nM (sheet 'Samples'), CATDS: 6.3911773548267894E-2; n = 1.
The subject of experiment [37] is PSMC4. On the set-up: species or system human, MV4-11 + K-562 + COLO205 + SK-N-BE2 + OVCAR-8. The conditions noted are these: read-out: apparent Kd; compound concentrations: 100 nM and 1000 nM (sheet 'Samples'), CATDS: 4.1025682332982399E-2; n = 1.
Experiment [38] deals with PTK2B. On the set-up: species or system human, MV4-11 + K-562 + COLO205 + SK-N-BE2 + OVCAR-8. To be noted: read-out: apparent Kd; compound concentrations: 100 nM and 1000 nM (sheet 'Samples'), CATDS: 7.7838120070478606E-2; n = 1.
Where [39] appears, read: compound concentrations:100 nM and 1000 nM (sheet 'Samples').

Read-outs that look alike come from different tables or passages of the source.

Sequence of Q6ZSR9 (Q6ZSR9 whole entry, looked up): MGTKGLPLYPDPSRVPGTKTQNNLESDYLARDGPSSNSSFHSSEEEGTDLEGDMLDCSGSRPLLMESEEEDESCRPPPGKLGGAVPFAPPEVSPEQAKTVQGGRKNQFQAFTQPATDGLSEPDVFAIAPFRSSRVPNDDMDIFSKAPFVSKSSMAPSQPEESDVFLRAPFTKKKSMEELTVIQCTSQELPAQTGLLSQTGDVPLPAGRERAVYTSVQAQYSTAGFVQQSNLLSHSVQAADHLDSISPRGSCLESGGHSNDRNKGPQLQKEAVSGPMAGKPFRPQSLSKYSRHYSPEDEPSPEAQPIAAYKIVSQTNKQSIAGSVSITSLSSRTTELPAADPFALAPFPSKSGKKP

With `NS(=O)(=O)c1ccc(N/N=C2\C(=O)Nc3ccc(C(=O)NCc4ccncc4)cc32)cc1` [GSK300657X], the potency estimated from few doses is 486 nM in experiment [1]; 957 nM in [2]; 567 nM in [3]; 1460 nM in experiment [4]; 771 nM in experiment [5]; 2250 nM in [6]. Further, the figures for the potency estimated from few doses in experiment [7], in experiment [8] and in experiment [9] (setting [39]) were 1620 nM, 2140 nM and 2100 nM, respectively.

On to `CN1CCC(C(=O)Nc2n[nH]c3nc(-c4ccc(O)cc4)c(Br)cc23)CC1.O=C(O)/C=C\C(=O)O` [SB-732881-H], for which the potency estimated from few doses in [1] is 531 nM; in experiment [2] it was 459 nM; in experiment [10], 786 nM; in [11], 732 nM; in experiment [12] it was 234 nM; in experiment [13], 21 nM. Moreover, the potency estimated from few doses in [14] was 1100 nM; in experiment [6] it was 985 nM; in experiment [15], 1270 nM; in experiment [16], 2.51 nM; in experiment [17] it was 8.66 nM; in [18], 1160 nM. For the same compound, the potency estimated from few doses is 1760 nM in [19]; 1590 nM in experiment [20] (setting [39]); 1730 nM in experiment [21]; 744 nM in [22] (setting [39]); 964 nM in experiment [23].

With `CCCN1CCCC(c2ccc(Nc3nc(Nc4cc(F)ccc4C(N)=O)c4cc[nH]c4n3)c(OC)c2)C1` (centres unmarked) [GSK1173862A], the potency estimated from few doses was 1230 nM in experiment [24]; 927 nM in experiment [25]; 982 nM in experiment [26]; 1230 nM in [27]; 1310 nM in experiment [28]; 2340 nM in experiment [29]. Also, the potency estimated from few doses in experiment [30] is 805 nM; in experiment [31], 17.6 nM; in experiment [32], 905 nM; in [33] it was 391 nM; in experiment [34] it was 65.2 nM; in [35], 143 nM. The potency estimated from few doses is 427 nM in experiment [36]; 1570 nM in [20] (compound concentrations: 100 nM and 1000 nM (sheet 'Samples'), CATDS: 4.0166930587455497E-2); 1450 nM in experiment [37]; 280 nM in experiment [38]; 257 nM in experiment [22] (compound concentrations: 100 nM and 1000 nM (sheet 'Samples'), CATDS: 8.1062749446302901E-2); 783 nM in [9] (compound concentrations: 100 nM and 1000 nM (sheet 'Samples'), CATDS: 5.00246606430578E-2).
